# “And” between values parts separate entries of the source, which are not always exact repeats. Identical values can stand only once. Some compounds were tested as several samples or in several runs, with calls that do not always agree. The source made the active and inactive calls. The calls were made as follows: active = hit-call score of the fitted dose curve at least 0.9, where 1 is the maximum; inactive = score below 0.9.
# Assay: ATG_SREBP_CIS: Attagene CIS-FACTORIAL HepG2 Assay for human Sterol Regulatory Element Binding (SREBP) (AID 2282962)
# Settings: HepG2 Attagene cis-factorial SREBP reporter, mRNA; actives raise or lower the signal
# Protocol: ATG_CIS is a cell-based, multiplexed-readout assay that uses HepG2, a human liver cell line, with measurements taken at 24 hours after chemical dosing in a 24-well plate.ATG_SREBP_CIS is one of 52 assay component(s) measured or calculated from the ATG_CIS assay. It is designed to make measurements of mRNA induction, a form of inducible reporter, as detected with fluorescence intensity signals by Reverse transcription polymerase chain reaction (RT-PCR) and Capillary electrophoresis technology.Data from the assay component ATG_SREBP_CIS was analyzed into 1 assay endpoint. This assay endpoint, ATG_SREBP_CIS, was analyzed with bidirectional fitting relative to DMSO as the negative control and baseline of activity. Using a type of inducible reporter, measures of mRNA for gain or loss-of-signal activity can be used to understand the reporter gene at the transcription factor-level as they relate to the gene SREBF1. Furthermore, this assay endpoint can be referred to as a primary readout, because this assay has produced multiple assay endpoints where this one serves a reporter gene function. To generalize the intended target to other relatable targets, this assay endpoint is annotated to the dna binding intended target family, where the subfamily is basic helix-loop-helix leucine zipper.
# Human liver HepG2 cells are transiently transfected with multiple reporter transcription units (MRTUs) in 6-well plates using FuGene 6 reagent (Roche; 3 ml FuGene/1 mg DNA). The MRTU constructs are regulated by a cis-regulating element (promoter). […] A major difference between the CIS and TRANS system is that in CIS activities of endogenous TFs are measured, whereas the TRANS assay evaluates changes in activities of exogenous, chimeric NR-Gal4 proteins. […] At the end of 24 hour incubation, total RNA was isolated using TriZol reagent (Invitrogen). The isolated RNA is then reverse-transcribed using oligo(dT) primer and Mo-MLV reverse transcriptase (Invitrogen) with DNAse I (Ambion) treatment for 30 min. The one-tenth of the produced cDNA was amplified by PCR using Taq DNA polymerase (Invitrogen) and two reporter sequence-specific primers. The PCR products were fluorescently labeled by primer extension with 6-arboxyfluorescein (6-FAM) 5'-labeled reporter sequence-specific primer (2 min at 95 C, 20 s at 68 C and 10 min at 72 C) and these products were digested with 5U of HpaI (New England Biolabs) for 2h at 37 C. The fragments were purified using Qiaquick PCR columns (Qiagen), analyzed on an ABI 3130xL genetic analyzer (Applied Biosystems) with peak positions identified by using a set of X-rhodamine (ROX)-labeled MapMarker1000 molecular weight standards (BioVentures). The raw capillary electrophoresis data was processed using Attagraph software (Attagene).
SMILES,outcome,AC50
Sc1ccccc1,inactive,–
CC(C)C(=O)OCC(C)(C)C(OC(=O)C(C)C)C(C)C (stereo not given),inactive,–
OCC(O)CO,inactive,–
C[C@]12CCC(=O)C=C1CC[C@@H]1[C@@H]2CC[C@]2(C)C(=O)CC[C@@H]12,inactive,68.4 µM (active)
CCOC(=O)C(O)(c1ccc(Cl)cc1)c1ccc(Cl)cc1,inactive,–
O=C(N[C@H]1CN2CCC1CC2)c1cc2ccoc2cn1,inactive,–
Cc1ccccc1CO[C@@H]1C[C@@]2(C(C)C)CC[C@]1(C)O2,–,14.7 µM (active)
O=S(=O)(O)C(F)(F)C(F)(F)C(F)(F)C(F)(F)C(F)(F)C(F)(F)F,inactive,–
NS(=O)(=O)C(F)(F)C(F)(F)C(F)(F)C(F)(F)C(F)(F)C(F)(F)C(F)(F)C(F)(F)F,inactive,38.9 µM (active) and 50 µM (active)
CC1=C2C[C@H]3[C@@H](CC=C4C[C@@H](O)CC[C@@]43C)[C@@H]2CC[C@]12O[C@@H]1C[C@H](C)CN[C@H]1[C@H]2C,inactive,–
ClC1=C(Cl)[C@]2(Cl)[C@@H]3[C@H]4C[C@H]([C@@H]5O[C@H]45)[C@@H]3[C@@]1(Cl)C2(Cl)Cl,inactive,–
C=CC(N)=O,inactive,–
CC(C)(O)C(=O)Nc1ccc([N+](=O)[O-])c(C(F)(F)F)c1,inactive,–
C[C@]12CCC(=O)C=C1CC[C@@H]1[C@@H]2CC[C@@]2(C)[C@H]1CC[C@]2(C)O,inactive,57.5 µM (active) and 45.9 µM (active) and 62.4 µM (active)
CCCCCCCCCc1ccc(O)cc1,inactive,–
Cc1ccc(O)c(C)c1,inactive,–
Clc1ccc(C(c2ccccc2Cl)C(Cl)(Cl)Cl)cc1 (stereo not given),inactive,93.9 µM (active)
CN(C)CCO,inactive,–

SMILES,outcome,AC50
Cc1cc2c3c(c1)C(c1ccccc1)=N[C@@H](NC(=O)c1ccncc1)C(=O)N3CC2,–,19.9 µM (active)
CC(c1ccc(O)cc1)(c1ccc(O)cc1)c1ccc(O)cc1,–,2.64 µM (active)
O=C(NC(=O)c1cc(F)c(F)cc1Cl)Nc1cc(F)ccc1N1CCC(C(=O)O)CC1,–,4.65 µM (active)
ClC1=C(Cl)[C@]2(Cl)[C@@H]3[C@@H]4C[C@@H]([C@H]5O[C@@H]45)[C@@H]3[C@@]1(Cl)C2(Cl)Cl,inactive,–
Oc1ccc(C(c2ccc(O)cc2)(C(F)(F)F)C(F)(F)F)cc1,inactive,–
O=C(O)C(F)(F)C(F)(F)C(F)(F)C(F)(F)C(F)(F)F,inactive,–
Clc1ccc(Cl)cc1,inactive,–
CCNc1nc(NC(C)C)nc(SC)n1,inactive,–
Nc1ccc(-c2ccc(N)cc2)cc1,inactive,–
c1cc2ccc3cccc4ccc(c1)c2c34,inactive,–
Clc1ccc(C(Cl)(Cl)Cl)cc1,inactive,–
COS(=O)(=O)OC,inactive,–
CCSC(=O)N(CC)C1CCCCC1,inactive,–
C=CC(=O)NCNC(=O)C=C,inactive,–
CCOP(=S)(OCC)SCSC(C)(C)C,–,100 µM (active) and 73.9 µM (active)
Cc1cc(-c2ccc(N)c(C)c2)ccc1N,inactive,–
ClC(Cl)=C(c1ccc(Cl)cc1)c1ccc(Cl)cc1,inactive,130 µM (active) and 169 µM (active)
